Reference: the supplement of paper PMC8975748
Where a name gives a salt, the structure may show the parent alone. ± gives the standard deviation of the averaged measurements.

How the values were obtained:
[1] = system: Saccharomyces cerevisiae BY4741 SeMeCo community; test: mean cell size (pixel area) (pixels); higher = larger cells; conditions: 10 µM; 24 h; SM minimal medium
In short: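 Plates of 384 wells were acoustically predosed with drug at a final 10 µM in SM medium, and 70 µl of a Saccharomyces cerevisiae BY4741 preculture diluted from OD600 = 1.0 to OD600 = 0.3 was added for 24 h. The yeast formed a four-plasmid fluorescent community in which each plasmid complements one auxotrophy and carries a fluorescent marker. Fixed cells were imaged by automated confocal microscopy and analysed in Harmony for mean cell pixel area per well. Values are means of 3 replicates. Same SeMeCo high-content imaging drug screen: Selleck FDA-approved drugs at 10 µM, 24 h in SM medium, 384-well plates, 3 replicates.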

[2] = system: Saccharomyces cerevisiae BY4741 SeMeCo community; test: z-score of prototroph abundance vs DMSO median; higher = larger share of this subpopulation than in DMSO controls; conditions: 10 µM; 24 h; SM minimal medium; subpopulation (auxotrophy): Prototroph
In short: (§1)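 Automated confocal microscopy of paraformaldehyde-fixed cells was used to follow a Saccharomyces cerevisiae BY4741 community carrying four plasmids, each restoring one auxotrophy and encoding a distinct fluorescent protein. The community was pre-grown overnight to OD600 1.0, diluted to 0.3, and added at 70 µl to 384-well plates acoustically predosed with library drugs (10 µM final) for 24 h of growth in minimal SM medium. Single-auxotroph fluorescent strains set thresholds and autofluorescence correction, and each subpopulation's abundance was scored as a z-score against the vehicle-well median.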

[3] = system: Saccharomyces cerevisiae BY4741 SeMeCo community; test: z-score of subpopulation abundance vs DMSO median, subpopulation auxotrophic for M; higher = larger share of this subpopulation than in DMSO controls; conditions: 10 µM; 24 h; SM minimal medium; subpopulation (auxotrophy): M
In short: as §1

[4] = system: Saccharomyces cerevisiae BY4741 SeMeCo community; test: z-score of subpopulation abundance vs DMSO median, subpopulation auxotrophic for L; higher = larger share of this subpopulation than in DMSO controls; conditions: 10 µM; 24 h; SM minimal medium; subpopulation (auxotrophy): L
In short: as §1

[5] = system: Saccharomyces cerevisiae BY4741 SeMeCo community; test: z-score of subpopulation abundance vs DMSO median, subpopulation auxotrophic for U; higher = larger share of this subpopulation than in DMSO controls; conditions: 10 µM; 24 h; SM minimal medium; subpopulation (auxotrophy): U
In short: as §1

[6] = system: Saccharomyces cerevisiae BY4741 SeMeCo community; test: z-score of subpopulation abundance vs DMSO median, subpopulation auxotrophic for H; higher = larger share of this subpopulation than in DMSO controls; conditions: 10 µM; 24 h; SM minimal medium; subpopulation (auxotrophy): H
In short: as §1

[7] = system: Saccharomyces cerevisiae BY4741 SeMeCo community; test: z-score of subpopulation abundance vs DMSO median, subpopulation auxotrophic for LM; higher = larger share of this subpopulation than in DMSO controls; conditions: 10 µM; 24 h; SM minimal medium; subpopulation (auxotrophy): LM
In short: as §1

[8] = system: Saccharomyces cerevisiae BY4741 SeMeCo community; test: z-score of subpopulation abundance vs DMSO median, subpopulation auxotrophic for HM; higher = larger share of this subpopulation than in DMSO controls; conditions: 10 µM; 24 h; SM minimal medium; subpopulation (auxotrophy): HM
In short: as §1

[9] = system: Saccharomyces cerevisiae BY4741 SeMeCo community; test: z-score of subpopulation abundance vs DMSO median, subpopulation auxotrophic for HU; higher = larger share of this subpopulation than in DMSO controls; conditions: 10 µM; 24 h; SM minimal medium; subpopulation (auxotrophy): HU
In short: as §1

[10] = system: Saccharomyces cerevisiae BY4741 SeMeCo community; test: z-score of subpopulation abundance vs DMSO median, subpopulation auxotrophic for UM; higher = larger share of this subpopulation than in DMSO controls; conditions: 10 µM; 24 h; SM minimal medium; subpopulation (auxotrophy): UM
In short: as §1

[11] = system: Saccharomyces cerevisiae BY4741 SeMeCo community; test: z-score of subpopulation abundance vs DMSO median, subpopulation auxotrophic for HL; higher = larger share of this subpopulation than in DMSO controls; conditions: 10 µM; 24 h; SM minimal medium; subpopulation (auxotrophy): HL
In short: as §1

[12] = system: Saccharomyces cerevisiae BY4741 SeMeCo community; test: z-score of subpopulation abundance vs DMSO median, subpopulation auxotrophic for HLU; higher = larger share of this subpopulation than in DMSO controls; conditions: 10 µM; 24 h; SM minimal medium; subpopulation (auxotrophy): HLU
In short: as §1

[13] = system: Saccharomyces cerevisiae BY4741 SeMeCo community; test: z-score of subpopulation abundance vs DMSO median, subpopulation auxotrophic for HUM; higher = larger share of this subpopulation than in DMSO controls; conditions: 10 µM; 24 h; SM minimal medium; subpopulation (auxotrophy): HUM
In short: as §1

[14] = system: Saccharomyces cerevisiae BY4741 SeMeCo community; test: z-score of subpopulation abundance vs DMSO median, subpopulation auxotrophic for LUM; higher = larger share of this subpopulation than in DMSO controls; conditions: 10 µM; 24 h; SM minimal medium; subpopulation (auxotrophy): LUM
In short: as §1

[15] = system: Saccharomyces cerevisiae BY4741 SeMeCo community; test: z-score of subpopulation abundance vs DMSO median, subpopulation auxotrophic for HLUM; higher = larger share of this subpopulation than in DMSO controls; conditions: 10 µM; 24 h; SM minimal medium; subpopulation (auxotrophy): HLUM
In short: as §1

[16] = system: Saccharomyces cerevisiae BY4741 SeMeCo community; test: z-score of subpopulation abundance vs DMSO median, subpopulation auxotrophic for HLM; higher = larger share of this subpopulation than in DMSO controls; conditions: 10 µM; 24 h; SM minimal medium; subpopulation (auxotrophy): HLM
In short: as §1

Row | Compound | mean cell size [1] | z-score of prototroph abundance [2] | z-score of subpopulation abundance [3] | z-score of subpopulation abundance [4] | z-score of subpopulation abundance [5] | z-score of subpopulation abundance [6] | z-score of subpopulation abundance [7] | z-score of subpopulation abundance [8] | z-score of subpopulation abundance [9] | z-score of subpopulation abundance [10] | z-score of subpopulation abundance [11] | z-score of subpopulation abundance [12] | z-score of subpopulation abundance [13] | z-score of subpopulation abundance [14] | z-score of subpopulation abundance [15] | z-score of subpopulation abundance [16]
1 | CC(=O)[C@H]1CC[C@H]2[C@@H]3CCC4=CC(=O)CC[C@]4(C)[C@H]3CC[C@]12C [Progesterone] | 12.5 ± 0.23 | 0.96 | 0.64 | -1.51 | -0.24 | -1.35 | -0.71 | -0.71 | -0.6 | 0.01 | -0.85 | -1.13 | -0.62 | -0.61 | -1 | 
2 | C=C1c2cccc(O)c2C(O)=C2C(=O)[C@]3(O)C(O)=C(C(N)=O)C(=O)[C@@H](N(C)C)[C@@H]3[C@@H](O)[C@H]12 [Methacycline HCl] |  | 0.09 | 0.2 | 1.08 | -0.83 | 2.58 | 0.5 | 0.54 |  | -0.59 | 1.43 | -0.87 |  | -0.23 | -0.19 | 0.92
3 | COc1ccc(-c2nc3cc(C4=NNC(=O)CC4C)ccc3[nH]2)cc1 (configuration not stated) [Pimobendan] | 12.31 ± 0.12 |  | 0.83 |  | -0.84 |  | 1.71 | 0.78 | -0.28 | -0.05 |  | 1.42 | 0.52 | 1.6 | 1.6 | 0.33
4 | C[C@H](Nc1ncnc2nc[nH]c12)c1cc2cccc(Cl)c2c(=O)n1-c1ccccc1 [Duvelisib (IPI-145, INK1197)] |  | -0.55 | -0.39 |  | 0.89 | 0.93 | 0.42 | -0.47 | -0.03 |  | 0.33 | 0.95 | -0.67 | 0.56 | 0.98 | 0.18
5 | O=C1c2c(O)ccc(O)c2C(=O)c2c(NCCNCCO)ccc(NCCNCCO)c21 [Mitoxantrone 2HCl] | 12.9 ± 0.15 | -2.59 | -14 | 5.53 | -1.69 | 21.2 | -5.45 | -7.73 |  | -8.31 | 20.9 | 54.8 | -6.42 | -5.01 |  | 
6 | COc1ccc(NS(=O)(=O)c2ccc(N)cc2)nn1 [Sulfamethoxypyridazine] |  | 0.98 | -0.66 | -0.07 | 0.12 |  |  | -0.15 | -0.08 | 0.13 | -1.05 | -0.41 | -0.17 | -0.72 | -0.55 | -1.06
7 | Cc1c(-c2ccc(O)cc2)n(Cc2ccc(OCCN3CCCCCC3)cc2)c2ccc(O)cc12 [Bazedoxifene HCl] | 12.54 ± 0.11 | -0.43 | 0.94 | -0.9 | -0.23 |  | 0.49 | 1.47 | -0.01 | -0.08 | 1.1 | -0.15 |  | 0.03 | -0.25 | 
8 | Cc1ccc(S(=O)(=O)NC(=O)NN2CC3CCCC3C2)cc1 (configuration not stated) [Gliclazide] | 12.6 ± 0.2 | 0.12 | 0.04 |  | -0.1 | -0.29 | -0.15 | 0.02 |  | 0.59 |  | -0.52 |  | -0.57 | -0.17 | 
9 | CN1C(C(=O)Nc2ccccn2)=C(O)c2sc(Cl)cc2S1(=O)=O [Lornoxicam] | 12.1 ± 0.13 | -0.29 | -0.04 | -0.14 | 0.67 |  | -0.22 | -0.77 | 0.59 |  | -0.56 | -0.19 |  | 0.46 |  | 0.08
10 | CCn1cc(C(=O)O)c(=O)c2cc(F)c(N3CCNCC3)nc21 [Enoxacin Sesquihydrate] |  |  | 0.76 | -0.96 | 1.2 | -1.49 | 0 |  | 0.47 | 1.24 | -0.59 | -0.17 | 0.88 | 0.36 |  | -0.85
11 | N#Cc1ccc2[nH]cc(CCCCN3CCN(c4ccc5oc(C(N)=O)cc5c4)CC3)c2c1 [Vilazodone HCl] | 12.34 ± 0.018 | -0.4 | 1.09 | 0.01 |  | 1.09 | 0.25 | 0.6 | 0.14 | -0.14 | 0.87 | -0.1 | 0.23 | 0.66 | -0.28 | 
12 | NCCNc1ccc(NCCN)c2c1C(=O)c1ccncc1C2=O [Pixantrone Maleate] | 11.8 ± 0.17 | 3.16 | -11.8 | 1.31 | 2.84 | 3.74 |  | -5.86 | 4.69 | -7.68 |  | 7.46 | -5.6 | -4.09 | -1.46 | 
13 | COc1cc(NS(=O)(=O)c2ccc(N)cc2)ncn1 [Sulfamonomethoxine] | 12.3 ± 0.041 |  | -0.64 | 0 | 1.19 | -0.96 | -0.55 | -1.46 |  | 0.65 |  | 0.33 |  | 0.5 | 0.33 | -0.64
14 | Cc1cccc(C)c1NC(=O)C1CCCCN1C (configuration not stated) [Mepivacaine HCl] |  | -0.33 | -0.34 |  | 1.52 | -0.77 | -0.76 | -0.57 | 0.57 | 2.17 | -0.96 | 0.11 | 0.36 | 0.38 | 0.2 | 0.13
15 | CO[C@H]1C[C@@H]2CC[C@@H](C)[C@@](O)(O2)C(=O)C(=O)N2CCCC[C@H]2C(=O)O[C@H]([C@H](C)C[C@@H]2CC[C@@H](O)[C@H](OC)C2)CC(=O)[C@H](C)/C=C(\C)[C@@H](O)[C@@H](OC)C(=O)[C@H](C)C[C@H](C)/C=C/C=C/C=C/1C [Rapamycin (Sirolimus)] | 14.19 ± 0.085 |  | -2.04 | -1.39 |  | 14.3 | 5.67 | 21.4 | 29.9 |  | 13.8 | 21 | 33 | 11.9 | 20.9 | 
